Screening data from PubChem.
D2 ag-1: agonists of human D2 dopamine receptor (beta-arrestin); activation, % (no concentration beside the values); hit rate 0.084% among 360,000; DiscoveRx PathHunter D2 beta-arrestin, luminescence, 90 min; 100% = 57 uM dopamine signal; in the data active means activation above about 40%; inconclusive means between about 15% and that limit
Target sequence (P14416 whole entry, looked up): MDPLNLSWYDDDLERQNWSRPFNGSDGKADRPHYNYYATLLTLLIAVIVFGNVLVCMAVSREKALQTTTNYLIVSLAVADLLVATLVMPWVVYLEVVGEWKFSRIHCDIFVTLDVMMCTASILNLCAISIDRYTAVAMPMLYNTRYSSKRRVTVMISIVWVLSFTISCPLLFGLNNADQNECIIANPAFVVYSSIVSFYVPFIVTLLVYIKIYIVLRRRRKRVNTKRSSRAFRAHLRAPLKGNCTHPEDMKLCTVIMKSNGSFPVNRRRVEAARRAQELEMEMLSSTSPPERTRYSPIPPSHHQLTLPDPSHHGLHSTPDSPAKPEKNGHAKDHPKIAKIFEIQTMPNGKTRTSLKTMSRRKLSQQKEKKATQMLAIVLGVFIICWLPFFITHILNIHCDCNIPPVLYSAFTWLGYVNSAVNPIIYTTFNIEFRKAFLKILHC
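Agonist mode: compounds alone added to overnight-plated D2 PathHunter cells for 90 min at 37 C, with 57 uM final dopamine (EC100) defining full response. Beta-arrestin recruitment detected by chemiluminescent reagent, read after 1 h at ambient temperature.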
D2 PAM-1: human D2 receptor positive allosteric modulation. potentiation, % (concentration not given with the values). DiscoveRx D2 beta-arrestin cells, luminescence, 90 min; 100% = 57 uM dopamine signal. P14416. AID 624464. hit rate 0.23% among 360,000; in the data active means potentiation above about 50%; inconclusive means mostly about 30% to 49%
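D2 cells co-treated with compound plus 50 nM dopamine (EC20) for 90 min at 37 deg C to detect potentiation. Beta-arrestin recruitment was read as enzyme-fragment luminescence after 1 h at ambient temperature. Full response was set by 57 uM dopamine.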
D2 antag: antagonists of human D2 dopamine receptor; P14416; HEK293 TREx D2 cells, calcium flux, dopamine EC80; hit rate 2% among 340,000; inhibition, % at 10 µM; in the data active means inhibition above about 30%; inactive means below that, where a call was filed; further: 0% is about no effect
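Read-out: kinetic calcium fluorescence (1 cycle/s) in inducible HEK293 T-REx D2 cells after an EC80 dopamine addition that followed 180 s compound preincubation. Loss of the dopamine response indicates antagonism.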
D2 ag-2: D2 dopamine receptor (human) agonism; HEK293 T-REx D2 cells, calcium flux agonist mode; AID 485358; P14416; activation, % at 2 µM; hit rate 0.53% among 340,000;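 active means activation over 3 SD above normal in the single-dose calcium agonist read, cut at about 30% in these data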; further: 0% is about no effect
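Tetracycline-induced HEK293 Trex cells with D2 receptor force-coupled to calcium signaling, plated overnight at 30 C and loaded with no-wash calcium dye. Calcium flux read kinetically for 180 s after compound addition; responses flag agonists.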
D2 PAM-2: positive allosteric modulators of human D2 dopamine receptor. P14416. HEK293 T-REx D2, calcium flux, EC20 dopamine potentiation. potentiation, % at 10 µM. hit rate 0.34% among 340,000;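 active means potentiation over 3 SD above the plate norm, cut at about 30% in these data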; further: 0% is about no effect
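Primary screen. Calcium kinetics in induced HEK293 T-REx D2 cells: compound pre-addition 180 s, EC20 dopamine, 180 s more.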
An asterisk follows results filed as active; ? = inconclusive; / = no result given. The list is not random: actives were taken first. Their share in the collection is about 2.4%.

SMILES	D2 ag-1	D2 PAM-1	D2 antag	D2 ag-2	D2 PAM-2
CC(=O)N1CCc2cc(C(=O)CN3CCC(C)CC3)ccc21	2	-4	7	1	-4
COCC1CCN(C(=O)c2ccc3oc(CCCc4ccccc4)nc3c2)C1 (stereo not drawn)	-2	14	4	1	44*
COc1ccc(Nc2nc(CC(C)=O)ns2)cc1	-2	-5	10	1	-3
Cc1ccc(NC(=O)Cn2c(=O)n(Cc3nc(C)no3)c(=O)c3cc4c(cc32)OCO4)c(C)c1	/	/	/	0	-8
CCCCC1=CC2=CC(=O)C(C)(OC(=O)CC)C(=O)C2=CN1Cc1ccc(OC)cc1 (stereo not drawn)	3	-1	31*	0	9
COC(=O)[C@H](C)NC(=O)N1CCC(Cc2ccccc2)CC1	-4	-16	0	1	-1
COc1ccc(NC(=O)c2ccc3c(c2)OCO3)cc1Cl	-4	-15	39*	0	-9
Cc1csc(SCC(=O)Nc2cccc3nsnc23)n1	0	-4	33*	1	4
Clc1ccc(CNc2cc(-c3ccccc3)nc3nncn23)cc1	/	/	/	3	6
CCOC(=O)N1CCC(Nc2c(NCCN3CCN(Cc4ccccc4)CC3)c(=O)c2=O)CC1	0	-19	23	0	-15
Cc1cc2cc(CNC(=O)c3cccs3)ccc2n1C	-2	-7	1	52*	-12
CCN1CCCC1CNC(=O)c1cc(NC(C)=O)c(N(C)C)cc1OC (stereo not drawn)	-1	-18	69*	0	-19
CCN1CCCC1CNC(=O)c1cc(S(N)(=O)=O)ccc1OC (stereo not drawn)	-6	-33	/	/	/
CC(=O)c1cccc(N2C(=NC(=O)CCc3ccccc3)SC3CS(=O)(=O)CC32)c1 (stereo not drawn)	-2	-7	32*	0	-2
CC(=O)Nc1ccc(-c2ccnc3c2CC(C(=O)NCc2ccco2)O3)cc1 (stereo not drawn)	-1	8	/	/	/
CC1CCN(CCOc2cc(Cl)ccc2Cl)CC1	1	-19	72*	4	-30
COc1cccc(CNC(=O)CCC2CCCN(C/C=C/c3ccccc3OC)C2)c1 (stereo not drawn)	-2	-32	32*	1	-17
O=C(CN1C(=O)NC(Cc2ccccc2)C1=O)Nc1ccc(F)c(Cl)c1 (stereo not drawn)	5	-2	33*	1	3
Cc1cccc(CSc2ncccc2C(=O)O)c1	1	-3	-20	1	5
CCc1ccccc1NC(=O)C1CCN(c2nn3c(=O)cc(C)nc3s2)CC1	/	/	/	3	5
CCCN(CC(=O)Nc1ccccc1C)C(=O)c1ccc(S(=O)(=O)N2CCCC2)cc1	1	-1	30*	1	-5
O=C(NC1CCN(S(=O)(=O)c2ccccc2C(F)(F)F)CC1)c1ccco1	-1	2	30*	0	-8
CON(C)S(=O)(=O)c1cccc(C(=O)Nc2ccc(S(=O)(=O)NC3=NCCCCC3)cc2)c1	0	-18	33*	-1	-4
Cc1cc(NC(=O)CCC(=O)N(Cc2ccccc2)C2(C(=O)NC3CCCCC3)CCCC2)no1	10	-3	44*	1	2
CCc1ccc(C(=O)NNC(=O)c2ccc(=O)n(C)n2)cc1	-4	-2	-13	0	-2
SMILES	D2 ag-1	D2 PAM-1	D2 antag	D2 ag-2	D2 PAM-2
COc1ccc(C2CC(C(F)(F)F)n3nc(C(=O)N(C)Cc4cn(C)nc4C)c(Cl)c3N2)cc1 (stereo not drawn)	0	-10	-1	-1	34*
COc1ccc(NC(=O)c2nn(C)c3c2CS(=O)(=O)c2ccccc2-3)cc1	0	-15	-6	1	37*
S=C(Nc1ccc(Cl)cc1)NC1CCN(Cc2ccccc2)CC1	0	-31	69*	6	-22
COc1ccc(C2=NS(=O)(=O)N(C)C(C(=O)Nc3ccc(OC(F)(F)F)cc3)=C2)cc1	/	/	/	1	5
CCCCCn1cnc2c(=S)nc(N)[nH]c21	2	-6	49*	2	8
COc1ccc(CN2CCSCC2)c(OC)c1C	-4	-11	-17	-1	-6
